Test results reported in ChEMBL document CHEMBL2218924, “A broad activity screen in support of a chemogenomic map for kinase signalling research and drug discovery” (Biochem J, 2013).

Target: Mitogen-activated protein kinase 9 (Homo sapiens) (UniProt P45984)
Conditions: at 1 µM

Sequence of Mitogen-activated protein kinase 9 (Homo sapiens) (P45984 whole entry, looked up): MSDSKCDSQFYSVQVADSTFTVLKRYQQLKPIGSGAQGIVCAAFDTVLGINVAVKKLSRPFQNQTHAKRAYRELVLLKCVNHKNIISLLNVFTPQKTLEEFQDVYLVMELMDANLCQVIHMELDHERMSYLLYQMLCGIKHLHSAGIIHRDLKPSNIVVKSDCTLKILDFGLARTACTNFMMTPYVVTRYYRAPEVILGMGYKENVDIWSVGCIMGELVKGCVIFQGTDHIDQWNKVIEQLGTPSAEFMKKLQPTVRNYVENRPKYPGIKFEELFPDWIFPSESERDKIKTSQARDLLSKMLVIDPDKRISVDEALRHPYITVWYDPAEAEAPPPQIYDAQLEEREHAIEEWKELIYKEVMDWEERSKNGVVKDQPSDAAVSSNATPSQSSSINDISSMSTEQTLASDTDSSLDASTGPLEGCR

With `Cn1cc(/C=C2\C(=O)Nc3ccc(S(N)(=O)=O)cc32)c2ccccc21` as the molecule, how does the residual activity read?
Its residual activity is 98%.

For `COc1cc2ncnc(Nc3ccc(Oc4ccccc4)cc3)c2cc1OC`, which residual activity is on record?
Its residual activity is 121%.

Which residual activity does the source give for `O=c1cc(-c2cccc3c2Sc2ccccc2S3)oc(N2CCOCC2)c1` here?
Its residual activity is 103%.

With `Oc1ccc(-c2nc(-c3ccc(F)cc3)c(-c3ccncc3)[nH]2)cc1` as the molecule, how does the residual activity read?
Its residual activity is 69%.

Which residual activity does the source give for `O=C1c2ccccc2-[n+]2ccc3c([nH]c4ccccc43)c21` here?
The residual activity was 92%.

How did the residual activity turn out when `Nc1nc(Nc2ccc(S(N)(=O)=O)cc2)nn1C(=S)Nc1c(F)cccc1F` was run?
The residual activity was 71%.

`N#C/C(=C(\N)Sc1ccc(N)cc1)c1ccccc1C(F)(F)F` was tested. Which residual activity did it give?
The residual activity was 93%.

Which residual activity does the source give for `c1ccc(-c2n[nH]cc2-c2ccnc3ccccc23)nc1` here?
The residual activity was 109%.

Which residual activity does the source give for `CC(=O)c1ccc(N2CCOCC2)cc1O` here?
Its residual activity is 101%.

`CO[C@@H]1[C@H](N(C)C(=O)c2ccccc2)C[C@H]2O[C@]1(C)n1c3ccccc3c3c4c(c5c6ccccc6n2c5c31)C(=O)NC4` was tested. Which residual activity did it give?
Its residual activity is 99%.

How did the residual activity turn out when `O=C(Nc1cccc(Nc2nccc(Nc3cccc(C(F)(F)F)c3)n2)c1)C1CC1` was run?
Its residual activity is 102%.

`N#Cc1cnc2cnc(NCc3cccnc3)cc2c1Nc1ccc(F)c(Cl)c1` was tested. Which residual activity did it give?
The residual activity was 95%.

With `CC(=O)O/N=C1\C(=C2\C(=O)Nc3cc(Br)ccc32)Nc2ccccc21` as the molecule, how does the residual activity read?
Its residual activity is 91%.

With `Cn1cnc2cc3c(Nc4cccc(Br)c4)ncnc3cc21` as the molecule, how does the residual activity read?
The residual activity was 112%.

For `CCC(=O)Nc1ccc2ncnc(Nc3cccc(Br)c3)c2c1`, which residual activity is on record?
The residual activity was 105%.

For `O=c1c2ccccc2[nH]c(=S)n1CCN1CCC(=C(c2ccc(F)cc2)c2ccc(F)cc2)CC1`, which residual activity is on record?
Its residual activity is 107%.

How did the residual activity turn out when `CC[n+]1c(/C=C/N(C)c2ccccc2)n(-c2ccccc2)c2ccc(-c3nc4ccccc4s3)cc21` was run?
Its residual activity is 113%.

For `O=Nc1c(-c2c(O)[nH]c3ccccc23)[nH]c2ccccc12`, which residual activity is on record?
Its residual activity is 55%.

For `CC#CC(=O)Nc1cc2c(Nc3ccc(F)c(Cl)c3)ncnc2cn1`, which residual activity is on record?
The residual activity was 103%.

For `O=[N+]([O-])c1ccc(-c2nc(-c3ccc(F)cc3)c(-c3ccncc3)[nH]2)cc1`, which residual activity is on record?
The residual activity was 68%.

How did the residual activity turn out when `Cc1cc2ncc(-c3ccccc3)nc2cc1C` was run?
Its residual activity is 108%.

`COc1cc2ncnc(Nc3ccc(NC(=O)c4ccccc4)cc3)c2cc1OC` was tested. Which residual activity did it give?
Its residual activity is 109%.

Which residual activity does the source give for `O=C(O)c1ccc2c3c1cccc3c(=O)n1c3ccccc3nc21` here?
Its residual activity is 83%.

How did the residual activity turn out when `CCN(CC)C(=O)c1ccc(Nc2nc(OCC3CCCCC3)c3nc[nH]c3n2)cc1` was run?
Its residual activity is 44%.

`O=C1Nc2ccc(Br)cc2/C1=C\c1cc2c([nH]1)CCCC2` was tested. Which residual activity did it give?
Its residual activity is 101%.

With `Oc1ccc(Nc2nc(-c3ccc(Cl)cc3)cs2)cc1` as the molecule, how does the residual activity read?
Its residual activity is 101%.

With `c1ccc2c(-c3ccncc3)c[nH]c2c1` as the molecule, how does the residual activity read?
Its residual activity is 107%.

Target: Mitogen-activated protein kinase 9 (Homo sapiens) (UniProt P45984)
Conditions: at 10 µM

`Cn1cc(/C=C2\C(=O)Nc3ccc(S(N)(=O)=O)cc32)c2ccccc21` was tested. Which residual activity did it give?
Its residual activity is 95%.

How did the residual activity turn out when `COc1cc2ncnc(Nc3ccc(Oc4ccccc4)cc3)c2cc1OC` was run?
Its residual activity is 98%.

With `O=c1cc(-c2cccc3c2Sc2ccccc2S3)oc(N2CCOCC2)c1` as the molecule, how does the residual activity read?
Its residual activity is 100%.

Which residual activity does the source give for `Oc1ccc(-c2nc(-c3ccc(F)cc3)c(-c3ccncc3)[nH]2)cc1` here?
The residual activity was 12%.

How did the residual activity turn out when `O=C1c2ccccc2-[n+]2ccc3c([nH]c4ccccc43)c21` was run?
The residual activity was 106%.

Which residual activity does the source give for `Nc1nc(Nc2ccc(S(N)(=O)=O)cc2)nn1C(=S)Nc1c(F)cccc1F` here?
Its residual activity is 19%.

How did the residual activity turn out when `N#C/C(=C(\N)Sc1ccc(N)cc1)c1ccccc1C(F)(F)F` was run?
The residual activity was 103%.

For `c1ccc(-c2n[nH]cc2-c2ccnc3ccccc23)nc1`, which residual activity is on record?
The residual activity was 99%.

Which residual activity does the source give for `CC(=O)c1ccc(N2CCOCC2)cc1O` here?
The residual activity was 103%.

`CO[C@@H]1[C@H](N(C)C(=O)c2ccccc2)C[C@H]2O[C@]1(C)n1c3ccccc3c3c4c(c5c6ccccc6n2c5c31)C(=O)NC4` was tested. Which residual activity did it give?
The residual activity was 91%.

With `O=C(Nc1cccc(Nc2nccc(Nc3cccc(C(F)(F)F)c3)n2)c1)C1CC1` as the molecule, how does the residual activity read?
Its residual activity is 93%.

Which residual activity does the source give for `N#Cc1cnc2cnc(NCc3cccnc3)cc2c1Nc1ccc(F)c(Cl)c1` here?
Its residual activity is 97%.

Which residual activity does the source give for `CC(=O)O/N=C1\C(=C2\C(=O)Nc3cc(Br)ccc32)Nc2ccccc21` here?
The residual activity was 94%.

For `Cn1cnc2cc3c(Nc4cccc(Br)c4)ncnc3cc21`, which residual activity is on record?
Its residual activity is 94%.

Which residual activity does the source give for `CCC(=O)Nc1ccc2ncnc(Nc3cccc(Br)c3)c2c1` here?
Its residual activity is 89%.

Which residual activity does the source give for `O=c1c2ccccc2[nH]c(=S)n1CCN1CCC(=C(c2ccc(F)cc2)c2ccc(F)cc2)CC1` here?
Its residual activity is 101%.

`CC[n+]1c(/C=C/N(C)c2ccccc2)n(-c2ccccc2)c2ccc(-c3nc4ccccc4s3)cc21` was tested. Which residual activity did it give?
Its residual activity is 102%.

`O=Nc1c(-c2c(O)[nH]c3ccccc23)[nH]c2ccccc12` was tested. Which residual activity did it give?
Its residual activity is 17%.

For `CC#CC(=O)Nc1cc2c(Nc3ccc(F)c(Cl)c3)ncnc2cn1`, which residual activity is on record?
The residual activity was 95%.

For `O=[N+]([O-])c1ccc(-c2nc(-c3ccc(F)cc3)c(-c3ccncc3)[nH]2)cc1`, which residual activity is on record?
The residual activity was 59%.

For `Cc1cc2ncc(-c3ccccc3)nc2cc1C`, which residual activity is on record?
The residual activity was 97%.

`COc1cc2ncnc(Nc3ccc(NC(=O)c4ccccc4)cc3)c2cc1OC` was tested. Which residual activity did it give?
The residual activity was 108%.

Which residual activity does the source give for `O=C(O)c1ccc2c3c1cccc3c(=O)n1c3ccccc3nc21` here?
The residual activity was 55%.

With `Cc1cccc(-c2[nH]c(C(C)(C)C)nc2-c2ccc3c(c2)OCO3)n1` as the molecule, how does the residual activity read?
Its residual activity is 94%.

For `CCN(CC)C(=O)c1ccc(Nc2nc(OCC3CCCCC3)c3nc[nH]c3n2)cc1`, which residual activity is on record?
The residual activity was 0%.

`Cc1cc(Nc2nc(-c3ccccc3)nc3ccccc23)n[nH]1` was tested. Which residual activity did it give?
The residual activity was 66%.

With `Oc1ccc(Nc2nc(-c3ccc(Cl)cc3)cs2)cc1` as the molecule, how does the residual activity read?
Its residual activity is 113%.

How did the residual activity turn out when `Cc1cncc2cccc(S(=O)(=O)N3CCCN(C(=O)CN)C[C@H]3C)c12` was run?
The residual activity was 79%.

With `c1ccc2c(-c3ccncc3)c[nH]c2c1` as the molecule, how does the residual activity read?
The residual activity was 93%.
